Test results as given in article PMC11995724, “Antibiotic target discovery by integrated phenotypic and activity-based profiling of electrophilic fragments” (Cell chemical biology, 2025).
In all, about 3,200 compounds went through this assay and about 75 (2%) showed an effect of 50% or more. Many of the other results were omitted from the sample, so strong results are more common in it than they were.

Test system: T1, S. aureus MSSA476
T1 construct: MSSA476
Design: species or system S. aureus MSSA476 (TSB) or V. cholerae SAD30 (LB); 384-well bacterial growth screen at 25 uM, OD600 relative to DMSO control
Details: relative growth, OD600, TSB; 25 µM; inhibitor

Question: With `N#Cc1c(NC(=O)CCl)oc(-c2ccco2)c1-c1ccco1` [5-D10, 2-chloro-N-[4'-cyano-2'-(furan-2-yl)-[2,3'-bifuran]-5'-yl]acetamide] as the compound, how does the “% of control remaining” value read?
Answer: 66.6667%

Question: With `CC(Cl)C(=O)C=C1N(C)c2ccccc2C1(C)C` (centres unmarked) [10-J22, 3-chloro-1-(1,3,3-trimethyl-2,3-dihydro-1H-indol-2-ylidene)butan-2-one] as the compound, how does the “% of control remaining” value read?
Answer: 134.063%

Question: `Cc1ccc(C=C(C#N)C(=O)Nc2ccccc2C(=O)O)s1` [9-K08, 2-[2-cyano-3-(5-methylthiophen-2-yl)prop-2-enamido]benzoic acid] was tested. Which “% of control remaining” value did it give?
Answer: 38.0524%

Question: With `Cl.O=C(CCl)NC1CCN(Cc2cscn2)CC1` [7-H04, 2-chloro-N-{1-[(1,3-thiazol-4-yl)methyl]piperidin-4-yl}acetamide hydrochloride] as the compound, how does the “% of control remaining” value read?
Answer: 88.2261%

Question: `CCOc1ccc(N2C(=O)C=CC2=O)cc1` [10-A14, 1-(4-ethoxyphenyl)-2,5-dihydro-1H-pyrrole-2,5-dione] was tested. Which “% of control remaining” value did it give?
Answer: 141.563%

Question: Which “% of control remaining” value does the source give for `CC(NC(=O)C(C#N)=Cc1ccccc1F)c1ccccc1` (centres unmarked) [8-P16, 2-cyano-3-(2-fluorophenyl)-N-(1-phenylethyl)prop-2-enamide] here?
Answer: 79.0041%

Question: For `C=CC(=O)NC1CCN(c2nnnn2C)CC1` [3-G06, N-[1-(1-methyl-1H-1,2,3,4-tetrazol-5-yl)piperidin-4-yl]prop-2-enamide], which “% of control remaining” value is on record?
Answer: 85.677%

Question: How did the “% of control remaining” value turn out when `COc1cc(C)c(C=C(C#N)C(=O)Nc2ccc(C)cc2)cc1C(C)C` [9-C04, 2-cyano-3-[4-methoxy-2-methyl-5-(propan-2-yl)phenyl]-N-(4-methylphenyl)prop-2-enamide] was run?
Answer: 99.176%

Question: How did the “% of control remaining” value turn out when `O=C1C=CC(=O)N1c1ccc2ccccc2c1` [10-D07, 1-(naphthalen-2-yl)-2,5-dihydro-1H-pyrrole-2,5-dione] was run?
Answer: 3.125%

Question: How did the “% of control remaining” value turn out when `C=CC(=O)NCc1nc2c(s1)CCCC2` [1-G18, N-[(4,5,6,7-tetrahydro-1,3-benzothiazol-2-yl)methyl]prop-2-enamide] was run?
Answer: 119.56%

Question: For `COc1cc(C=C(C#N)C(=O)NC2CCCCC2)cc(Cl)c1O` [8-H21, 3-(3-chloro-4-hydroxy-5-methoxyphenyl)-2-cyano-N-cyclohexylprop-2-enamide], which “% of control remaining” value is on record?
Answer: 104.564%

Question: Which “% of control remaining” value does the source give for `O=C1C=CC(=O)N1c1ccccc1Sc1ccc(Cl)cc1` [10-A03, 1-{2-[(4-chlorophenyl)sulfanyl]phenyl}-2,5-dihydro-1H-pyrrole-2,5-dione] here?
Answer: 10.9375%

Question: How did the “% of control remaining” value turn out when `O=C(CCl)c1ccc(Oc2ccccc2)cc1` [10-G20, 2-chloro-1-(4-phenoxyphenyl)ethan-1-one] was run?
Answer: -0.625%

Question: How did the “% of control remaining” value turn out when `Cc1ccc(-n2c(C)cc(C(=O)CCl)c2C)cc1F` [10-C06, 2-chloro-1-[1-(3-fluoro-4-methylphenyl)-2,5-dimethyl-1H-pyrrol-3-yl]ethan-1-one] was run?
Answer: -0.3125%

Question: `C=CC(=O)Nc1cc(-c2ccco2)nn1C(C)(C)C` [1-K19, N-[1-tert-butyl-3-(furan-2-yl)-1H-pyrazol-5-yl]prop-2-enamide] was tested. Which “% of control remaining” value did it give?
Answer: 129.407%

Question: For `CC(=O)N1CCc2cc(C(=O)C(C)Cl)ccc21` (centres unmarked) [10-L22, 1-(1-acetyl-2,3-dihydro-1H-indol-5-yl)-2-chloropropan-1-one], which “% of control remaining” value is on record?
Answer: 124.375%

Question: `COCC(NC(=O)C(C)Cl)c1ccccn1` (centres unmarked) [6-B13, 2-chloro-N-[2-methoxy-1-(pyridin-2-yl)ethyl]propanamide] was tested. Which “% of control remaining” value did it give?
Answer: 95.6098%

Question: With `O=C(CCl)NC(Cc1cccc(O)c1)c1ccccc1` (stereo not drawn) [7-N20, 2-chloro-N-[2-(3-hydroxyphenyl)-1-phenylethyl]acetamide] as the compound, how does the “% of control remaining” value read?
Answer: 100.157%

Question: Which “% of control remaining” value does the source give for `O=C(CCl)N1CCOc2c1cccc2C(F)(F)F` [5-G08, 2-chloro-1-[8-(trifluoromethyl)-3,4-dihydro-2H-1,4-benzoxazin-4-yl]ethan-1-one] here?
Answer: 0.3643%

Question: How did the “% of control remaining” value turn out when `CC(Cl)C(=O)N(Cc1ccccc1)Cc1ccccc1` (centres unmarked) [5-K19, N,N-dibenzyl-2-chloropropanamide] was run?
Answer: 103.097%

Question: For `Cc1cc(C(=O)CCl)c(C)n1-c1ccc(Cl)c(Cl)c1` [10-D18, 2-chloro-1-[1-(3,4-dichlorophenyl)-2,5-dimethyl-1H-pyrrol-3-yl]ethan-1-one], which “% of control remaining” value is on record?
Answer: -0.3125%

Question: For `CCn1ccc(CN(C)C(=O)CCl)n1` [5-K06, 2-chloro-N-[(1-ethyl-1H-pyrazol-3-yl)methyl]-N-methylacetamide], which “% of control remaining” value is on record?
Answer: 77.5956%

Question: With `CC1Cc2cc(C(=O)CCl)ccc2N1S(C)(=O)=O` (centres unmarked) [10-A04, 2-chloro-1-(1-methanesulfonyl-2-methyl-2,3-dihydro-1H-indol-5-yl)ethan-1-one] as the compound, how does the “% of control remaining” value read?
Answer: 1.875%

Question: With `C=CC(=O)N1CCOCC2(COCCN2C)C1` (centres unmarked) [3-J14, 1-{1-methyl-4,8-dioxa-1,11-diazaspiro[5.6]dodecan-11-yl}prop-2-en-1-one] as the compound, how does the “% of control remaining” value read?
Answer: 109.012%

Question: `C=CC(=O)N1CCC(C(=O)NCc2ncnn2CC)CC1` [3-P03, N-[(1-ethyl-1H-1,2,4-triazol-5-yl)methyl]-1-(prop-2-enoyl)piperidine-4-carboxamide] was tested. Which “% of control remaining” value did it give?
Answer: 135.829%

Question: Which “% of control remaining” value does the source give for `CC(NC(=O)CCl)c1cn(-c2ccccc2)nn1` (centres unmarked) [5-O06, 2-chloro-N-[1-(1-phenyl-1H-1,2,3-triazol-4-yl)ethyl]acetamide] here?
Answer: 91.0747%

Question: Which “% of control remaining” value does the source give for `Cc1cc(CN(C(=O)CCl)c2csnc2C)cs1` [5-C12, 2-chloro-N-(3-methyl-1,2-thiazol-4-yl)-N-[(5-methylthiophen-3-yl)methyl]acetamide] here?
Answer: 105.282%

Question: With `Cc1cc(C(=O)CCl)c(C)n1-c1ccc(S(N)(=O)=O)cc1` [10-N14, 4-[3-(2-chloroacetyl)-2,5-dimethyl-1H-pyrrol-1-yl]benzene-1-sulfonamide] as the compound, how does the “% of control remaining” value read?
Answer: 121.875%

Question: For `Cc1nn(CC(C)C)c(Cl)c1C1CCCN1C(=O)C(C)Cl` (centres unmarked) [7-P19, 2-chloro-1-{2-[5-chloro-3-methyl-1-(2-methylpropyl)-1H-pyrazol-4-yl]pyrrolidin-1-yl}propan-1-one], which “% of control remaining” value is on record?
Answer: 108.32%

Question: For `CC1CCN(C(=O)CCl)c2cc(C(F)(F)F)ccc2S1` (centres unmarked) [5-J07, 2-chloro-1-[2-methyl-7-(trifluoromethyl)-2,3,4,5-tetrahydro-1,5-benzothiazepin-5-yl]ethan-1-one], which “% of control remaining” value is on record?
Answer: 106.011%

Question: For `O=C(CCl)N[C@H](CO)Cc1ccccc1` [6-G20, 2-chloro-N-[(2S)-1-hydroxy-3-phenylpropan-2-yl]acetamide], which “% of control remaining” value is on record?
Answer: 109.61%

Question: For `C=CC(=O)NCCc1ccccc1OC` [2-O03, N-[2-(2-methoxyphenyl)ethyl]prop-2-enamide], which “% of control remaining” value is on record?
Answer: 95.7354%

Question: Which “% of control remaining” value does the source give for `N#CC(=Cc1cc(F)ccc1F)C(=O)Nc1cc(Cl)ccc1Cl` [8-A12, 2-cyano-N-(2,5-dichlorophenyl)-3-(2,5-difluorophenyl)prop-2-enamide] here?
Answer: 131.12%

Question: Which “% of control remaining” value does the source give for `CN1C(=O)Cc2cc(C(=O)CCl)ccc21` [10-G07, 5-(2-chloroacetyl)-1-methyl-2,3-dihydro-1H-indol-2-one] here?
Answer: 132.813%

Question: How did the “% of control remaining” value turn out when `CSc1ccc(C(=O)CCl)cc1` [10-E07, 2-chloro-1-[4-(methylsulfanyl)phenyl]ethan-1-one] was run?
Answer: 2.1875%

Question: With `O=C(CCl)NCC1CCCN(C(=O)C(F)(F)F)C1` (stereo not drawn) [7-N18, 2-chloro-N-{[1-(2,2,2-trifluoroacetyl)piperidin-3-yl]methyl}acetamide] as the compound, how does the “% of control remaining” value read?
Answer: 107.378%

Question: How did the “% of control remaining” value turn out when `CCNC(=O)C(C#N)=Cc1ccc(OC(F)F)cc1` [8-E05, 2-cyano-3-[4-(difluoromethoxy)phenyl]-N-ethylprop-2-enamide] was run?
Answer: 113.527%

Question: For `CCc1ccc(C(=O)CCl)cc1` [10-F18, 2-chloro-1-(4-ethylphenyl)ethan-1-one], which “% of control remaining” value is on record?
Answer: 102.188%

Question: With `NS(=O)(=O)c1ccc(CNC(=O)CCl)cc1` [4-P12, 2-chloro-N-[(4-sulfamoylphenyl)methyl]acetamide] as the compound, how does the “% of control remaining” value read?
Answer: 97.1891%

Question: Which “% of control remaining” value does the source give for `CC1(C)C(=O)Nc2ccc(C(=O)CCl)cc21` [10-N21, 5-(2-chloroacetyl)-3,3-dimethyl-2,3-dihydro-1H-indol-2-one] here?
Answer: 40.3125%

Question: `C=CC(=O)N(CC)CC(=O)N1CCCC(F)(F)C1` [2-G14, N-[2-(3,3-difluoropiperidin-1-yl)-2-oxoethyl]-N-ethylprop-2-enamide] was tested. Which “% of control remaining” value did it give?
Answer: 112.446%

Question: How did the “% of control remaining” value turn out when `CCCn1c(N)c(C(=O)CCl)c(=O)n(C)c1=O` [10-H12, 6-amino-5-(2-chloroacetyl)-3-methyl-1-propyl-1,2,3,4-tetrahydropyrimidine-2,4-dione] was run?
Answer: 92.8125%

Question: For `N#CC(=Cc1sc2ccccc2c1Cl)C(=O)NC1CC1` [9-C18, 3-(3-chloro-1-benzothiophen-2-yl)-2-cyano-N-cyclopropylprop-2-enamide], which “% of control remaining” value is on record?
Answer: 110.262%

Question: `CC(C)C(=O)Nc1ccc(C(=O)CCl)cc1` [10-D04, N-[4-(2-chloroacetyl)phenyl]-2-methylpropanamide] was tested. Which “% of control remaining” value did it give?
Answer: 4.6875%

Question: How did the “% of control remaining” value turn out when `C=CC(=O)N1CCC(n2nc(C)nc2O)CC1` [3-P21, 1-[4-(5-hydroxy-3-methyl-1H-1,2,4-triazol-1-yl)piperidin-1-yl]prop-2-en-1-one] was run?
Answer: 126.077%

Question: With `Cn1cccc1C(=O)CCl` [10-B04, 2-chloro-1-(1-methyl-1H-pyrrol-2-yl)ethan-1-one] as the compound, how does the “% of control remaining” value read?
Answer: 122.188%

Question: With `N#CC(C(=O)CCl)=C1Nc2cc(Cl)ccc2S1` [10-O08, 4-chloro-2-(5-chloro-2,3-dihydro-1,3-benzothiazol-2-ylidene)-3-oxobutanenitrile] as the compound, how does the “% of control remaining” value read?
Answer: 100%

Question: Which “% of control remaining” value does the source give for `O=C(CCl)Cc1cccc(Cl)c1` [10-E17, 1-chloro-3-(3-chlorophenyl)propan-2-one] here?
Answer: 119.375%

Question: `CC(Cl)C(=O)NC(C)c1ccns1` (centres unmarked) [6-P12, 2-chloro-N-[1-(1,2-thiazol-5-yl)ethyl]propanamide] was tested. Which “% of control remaining” value did it give?
Answer: 84.3415%

Question: With `CN(C)S(=O)(=O)c1ccc(Cl)c(NC(=O)CCl)c1` [6-H12, 2-chloro-N-[2-chloro-5-(dimethylsulfamoyl)phenyl]acetamide] as the compound, how does the “% of control remaining” value read?
Answer: 88.439%

Question: For `CC(Cl)C(=O)Nc1sc2c(c1C#N)CCCCC2` (centres unmarked) [5-B20, 2-chloro-N-{3-cyano-4H,5H,6H,7H,8H-cyclohepta[b]thiophen-2-yl}propanamide], which “% of control remaining” value is on record?
Answer: 104.918%

Question: `C=CC(=O)NCc1oc(CC)nc1C` [3-P15, N-[(2-ethyl-4-methyl-1,3-oxazol-5-yl)methyl]prop-2-enamide] was tested. Which “% of control remaining” value did it give?
Answer: 86.7218%

Question: `O=C(CCl)NSc1ccc([N+](=O)[O-])cc1` [4-P13, 2-chloro-N-[(4-nitrophenyl)sulfanyl]acetamide] was tested. Which “% of control remaining” value did it give?
Answer: 1.906%
